Screening results: PubChem, The Scripps Research Institute Molecular Screening Center
A selection: hits, their analogues and other compounds. The true share with any hit is near 2.3%.
MsrA act = activates bovine MsrA enzyme | purified bovine MsrA, absorbance read-out | AID 602163 | activation, % at 10.6 µM | 360,000 compounds, 0.3% hits; in the data active means activation above about 7.5%
PP1 inh = counter-screen for PP5 inhibitors: inhibitors of human PP1-alpha; purified PP1alpha, OMFP fluorescence; 320,000 compounds, 0.9% hits; inhibition, % at 6.7 µM; P62136;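 active means inhibition above the mean inhibition of all tested compounds plus 3 SD, computed separately for each screening campaign, cut at about 15% in these data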
Target sequence (P62136 whole entry, looked up): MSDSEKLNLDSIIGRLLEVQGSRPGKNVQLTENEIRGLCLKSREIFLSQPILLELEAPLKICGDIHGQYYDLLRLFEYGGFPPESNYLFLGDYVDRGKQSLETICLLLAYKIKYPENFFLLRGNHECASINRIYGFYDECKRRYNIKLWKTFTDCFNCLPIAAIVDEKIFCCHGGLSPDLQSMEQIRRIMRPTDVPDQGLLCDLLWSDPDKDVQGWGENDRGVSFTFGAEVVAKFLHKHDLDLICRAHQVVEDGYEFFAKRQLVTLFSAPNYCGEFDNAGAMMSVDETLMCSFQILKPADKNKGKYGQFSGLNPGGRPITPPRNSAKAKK
PP5 inh = inhibitors of human protein phosphatase 5 (PP5). P53041. inhibition, % at 6.7 µM. 320,000 compounds, 0.18% hits. purified PP5c, OMFP substrate fluorescence. AID 1987;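 active means inhibition above the campaign's mean inhibition across all tested compounds plus 3 SD, cut at about 9.5% in these data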
MsrA inh = inhibits bovine methionine sulfoxide reductase A | inhibition, % at 15.5 µM | 360,000 compounds, 0.75% hits | purified bovine MsrA, absorbance read-out; in the data active means inhibition above about 4.5%
EBNA-1 inhibitor = blocks EBNA-1 binding to DNA; EBNA-1 DNA binding, fluorescence polarization; inhibition, % at 14.8 µM; 300,000 compounds, 0.34% hits; AID 1950; in the data active means inhibition above about 28%
ZTA DNA inh = ZTA (EBV) inhibition in EBNA-1 counter-screen; P03206; ZTA-DNA binding, fluorescence polarization; inhibition, % at 11 µM; 320,000 compounds, 0.15% hits; in the data active means inhibition above about 33%
Target sequence (P03206 whole entry, looked up): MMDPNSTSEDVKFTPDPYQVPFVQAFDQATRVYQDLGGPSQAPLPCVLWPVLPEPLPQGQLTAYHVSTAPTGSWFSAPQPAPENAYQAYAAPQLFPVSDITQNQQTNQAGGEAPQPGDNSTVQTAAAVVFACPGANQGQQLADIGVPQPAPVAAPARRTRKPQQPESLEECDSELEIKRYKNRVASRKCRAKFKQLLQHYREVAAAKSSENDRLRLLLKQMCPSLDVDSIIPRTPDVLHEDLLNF
Hits are given with their value; - = inactive; . = not tested or not shown.

SMILES	MsrA act	PP1 inh	PP5 inh	MsrA inh	EBNA-1 inhibitor	ZTA DNA inh
COc1cccc(/C=C/C(=O)OCC(=O)Nc2nnc(-c3ccccc3)o2)c1OC	-	.	.	-	.	.
CS(=O)(=O)Nc1ccccc1-c1ccc2nccn2c1	-	.	.	-	.	.
Cc1cc(O)c(C(=O)/C=C/c2ccc(Cl)cc2)c(=O)o1	-	17.2	-	-	-	-
Cc1ccc2cc(C#N)c(N3CCCN(S(=O)(=O)c4ccc(F)cc4)CC3)nc2c1	-	-	-	-	-	-
COC(=O)c1ccc(C2/C(=C(\O)c3ccc4c(c3)OCCO4)C(=O)C(=O)N2CCCN2CCOCC2)cc1 (stereo unspecified)	-	-	-	-	-	-
COC(=O)CSc1n[nH]c(=S)s1	-	-	-	-	-	-
COc1ccccc1NC(=O)COC(=O)C12CC3CC(CC(Br)(C3)C1)C2	-	.	.	-	.	.
O=C(Cn1cnc([N+](=O)[O-])c1)Nc1ccc(Cl)cc1Cl	-	.	.	-	.	.
O=C(c1ccc(Cl)cc1)n1c(NCc2ccccc2)n[nH]c1=S	-	-	-	-	-	-
O=C1CC(c2ccco2)Cc2nc(Nc3nc(-c4ccccc4)c4ccccc4n3)ncc21 (stereo unspecified)	-	26	-	-	-	-
COC(=O)Cc1[nH]n(-c2nc3ccccc3s2)c(=O)c1C(C)=Nc1ccc(C)cc1	-	-	-	-	-	-
COC(=O)c1c(NC(=O)c2cccs2)sc2c1CCC(C)C2 (stereo unspecified)	8.3	-	-	-	-	-
COCc1nnc(NC(=O)c2ccc(S(=O)(=O)N3CCCc4ccccc43)cc2)o1	-	17	-	-	-	-
CC(C)CC1C(=O)N(Cc2cn(Cc3ccco3)nn2)CCS(=O)(=O)N1Cc1ccc(-c2ccccc2)cc1 (stereo unspecified)	-	.	.	-	.	.
COc1cc(C2C(C(=O)c3ccc(C)o3)=C(O)C(=O)N2c2cc(C)on2)cc(OC)c1OC (stereo unspecified)	-	-	-	-	-	-
CCCCCCC12C(=Cc3cc(C)ccc31)c1ccccc1C(CC(=O)NCc1ccccc1)N2C(=O)OC (stereo unspecified)	.	.	.	-	.	.
C/C(=N/Nc1ccnc2cc(Cl)ccc12)c1ccc(N)cc1	-	17	-	-	-	-
CC(=O)OCC(=O)N1CCN(C(=O)C(=O)c2cccc(C(F)(F)F)c2)CC1	.	.	.	-	.	.
Cc1ccc(C2(C(=O)N3CCC(n4nc(-c5ccccc5)oc4=O)CC3)CC2)cc1	-	-	-	.	-	-
COc1ccc(-n2c(C)cc(-c3csc(N)n3)c2C)cc1	-	17	-	-	-	-
CCOC(=O)C1(Cc2cccc(OC)c2)CCN(C/C=C/c2ccc(OC)cc2)CC1	-	-	-	-	-	-
CC(=O)C1=C(O)C=C(c2ccco2)CC1c1ccco1 (stereo unspecified)	-	-	-	4.8	-	-
Cc1ccc(NC(=O)CN(C)C(=O)CCOc2cccc(C)c2)cc1	-	-	-	-	-	-
COC(=O)C1=C(C)NC(=S)NC1c1ccc(-c2cc(Cl)ccc2Cl)o1 (stereo unspecified)	-	-	-	-	-	-
CCN(CC)CCOc1ccc(Br)cc1	-	-	-	-	-	-
SMILES	MsrA act	PP1 inh	PP5 inh	MsrA inh	EBNA-1 inhibitor	ZTA DNA inh
C=CCn1c(SCC(=O)NCc2ccco2)nc2ccccc2c1=O	-	-	-	-	-	-
O=[N+]([O-])/C=C/c1cn(Cc2ccc(Cl)cc2)c2ccccc12	-	16	-	-	-	-
COc1cccc(-c2sc3ccc(OC)cc3c2C#CC2(O)CCCCC2)c1	-	-	-	4.7	.	-
CCOc1ccc(S(=O)(=O)Nc2cc(Sc3ncn[nH]3)c3oc(=O)sc3c2)cc1	.	16	-	.	-	-
CC[n+]1c(/C=C(/C)SC)sc2ccccc21	-	-	-	-	-	-
Cc1cc(-n2c(C)cc(C(=O)CSc3ccc4c(c3)OCCO4)c2C)no1	24	-	-	-	-	-
O=C(CSc1nc2c(c(=O)n1-c1ccc(Br)cc1)SCC2)Nc1nccs1	-	-	-	-	32	-
O=C(NCCCO)c1ccc2nc(-c3ccco3)c(-c3ccco3)nc2c1	-	.	.	-	.	.
Cc1cccc(N2CCN(S(=O)(=O)c3ccc4[nH]c(=O)ccc4c3)CC2)c1C	-	16	-	-	-	-
CN(Cc1ccccc1)C(=O)COC(=O)CCC(=O)c1ccc(Cl)cc1	-	.	.	-	.	.
CN1CCc2cc3c(c4c2[C@H]1[C@H](O)c1ccccc1-4)OCO3	37	-	-	-	-	-
Cc1cccc(NC(=O)CSc2nnc(CNC(=O)c3cccs3)o2)c1C	-	-	-	-	-	-
Oc1[nH]c2ccccc2c1C1=NCCCCC1	-	-	-	4.6	-	-
CCCOc1cccc(C2C(C(=O)c3cc4ccccc4o3)=C(O)C(=O)N2c2cc(C)on2)c1 (stereo unspecified)	-	25.8	-	-	-	-
Nc1nc2nc(SCC(=O)N3CCCc4ccccc43)[nH]c2c(=O)[nH]1	.	15.2	-	.	-	-
O=S(=O)(Nc1nc(-c2sccc2Cl)cs1)c1cc(Cl)ccc1Cl	-	19.0	-	.	-	-
CC(Sc1cnc2ccccc2n1)C(=O)O (stereo unspecified)	-	17.8	-	-	-	-
O=c1[nH]c(/C=C\c2cccc(F)c2)nc(O)c1[N+](=O)[O-]	-	-	-	-	-	-
Cc1cc(-c2csc(N)n2)c(C)n1-c1ccc(Cl)c(Cl)c1	-	17	-	-	-	-
CCN(CC)C(=O)Cn1cc(S(=O)(=O)CC(=O)NCc2ccccc2)c2ccccc21	-	-	-	-	-	-
Cc1ccc(Cn2c(=N)c(C(=O)NCc3ccco3)cc3c(=O)n4ccccc4nc32)cc1	-	16	-	-	-	-
S=c1[nH]nc(-c2ccccc2Cl)n1/N=C/C=C/c1ccco1	-	-	-	-	-	-
Cc1cc(N2C(=O)C(O)=C(C(=O)c3cc4ccccc4o3)C2c2cccc(Br)c2)no1 (stereo unspecified)	-	37.2	-	-	-	-
CSc1cccc(NC(=O)c2nnn(CC(=O)Nc3cc(C)cc(C)c3)c2N)c1	-	16	-	-	-	-
O=[N+]([O-])c1ccc(N2CCCC2)cc1NC(c1ccccc1)c1ccccc1	-	-	-	-	-	-
COCC(=O)OCC(=O)N1N=C(c2ccc(Cl)cc2)CC1c1ccco1 (stereo unspecified)	-	-	-	-	-	-
